From PubChem BioAssay (NCI)
Compounds without any hit were thinned out: in the full panel of roughly 83,000, 20% have a hit.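 Activity criterion: percent growth below 10, measured after cells in 96-well plates were exposed to a single compound concentration for 48 hours.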 A number with no mark means an inactive call. Calls of active or inactive are those of the source.

The compounds below were run on HOP-92 NSCLC (assay: NCI-60 one-dose screen, 48 h (100 = growth as untreated, 0 = no growth, -100 = all killed)). Details: 10 µM unless noted.
For c1csc(C2=NN3C(C2)c2ccccc2OC3c2ccncc2)c1 (stereo not drawn), the growth was 87.4%. In the case of CC1=CC(C)(C)Nc2ccc(Cc3ccc4c(c3)C(C)=CC(C)(C)N4)cc21, the growth is reported as 99.7%. CCCCn1c(-c2ccc(C(=O)O/N=C(\N)c3ccc4ccccc4c3)cc2)nc(-c2ccccc2)c1-c1ccccc1 gave a growth of 77.6%. With O=C(Nc1ccc(Cl)cc1)c1cc2cc(F)ccc2cc1O the growth was -11.4% (active). Compound Cn1cc(-c2nonc2-c2cn(C)c3ccc(F)cc23)c2cc(F)ccc21 has a growth of 66%. CCN(CC)S(=O)(=O)c1ccc(OC)c(NC(=O)c2[nH]c(C)c3c2CCCCC3=O)c1 was tested, and the growth was 38.3%. Compound COc1cccc(-c2nc3sccn3c2-c2ccnc(NCCCNS(=O)(=O)c3cccc(F)c3)c2)c1 has a growth of 49.5%. In the case of COc1cc(/C=C/c2cc(/C=C/c3ccc(O)c(OC)c3)n(-c3c(C)cccc3C)c(=O)n2)ccc1O, the growth is reported as -3.15% (active). COc1cccc(-c2nc(SCC(=O)Nc3ccc(C(=O)/C=C/c4ccc(OC)c(OC)c4)cc3)[nH]c(=O)c2C#N)c1 was tested, and the growth was 93.2%. For Cc1cc(C)c2nc3nc(C)cc(C)c3c(N)c2c1, the growth was -1.87% (active). FC(F)(F)c1ccc(-c2cn3nc(-c4c[nH]c5ccc(Br)cc45)sc3n2)cc1 showed a growth of 88%. With CC(=O)O[C@H]1[C@@H]2OC(=O)C(CSc3ccccc3)[C@@H]2C[C@H]2O[C@]2(C)CC/C=C(\C)CCC[C@@H]1C (stereo partly drawn) the growth was -22.4% (active). Work on Cc1cc(C)nc(SC2=C(Nc3ccc(O)cc3)C(=O)N(Cc3ccccc3)C2=O)n1 yielded a growth of 38.1% [40 µM]. In the case of COC(=O)c1ccc(Cn2cnc3c(N)ncnc32)cc1, the growth is reported as 92.1%. With CCOc1nc(-c2ccccc2)cc2c(O)c(C(=O)O)[nH]c(=O)c12 the growth was 28.2%. For COc1ccc(Nc2nc(SC)nc(-c3cccc([N+](=O)[O-])c3)c2C#N)cc1, the growth was 61.3%. For CN(C)[C@@H]1C(=O)C(C(=O)NCc2nc3[nH]cnc(=S)c3[nH]2)=C(O)[C@@]2(O)C(=O)C3=C(O)c4c(O)cccc4[C@@](C)(O)[C@H]3C[C@@H]12, the growth was 25.2%. CCOC(=O)c1sc2nc(-c3cccc(O)c3)nc(N3CCOCC3)c2c1C showed a growth of 30.8%. Compound O=C1/C(=C/c2ccccc2)SC(=S)N1CCc1ccc(O)cc1 has a growth of 79.9%. In the case of OCC(O)c1nc2ccc3[nH]ncc3c2c2c1CCCC2 (stereo not drawn), the growth is reported as -10.3% (active). Compound CC[C@@H]1O[C@H](O[C@@H](c2cnc[nH]2)[C@H](NC(=O)c2nc([C@H](CC(N)=O)NC[C@@H](N)C(N)=O)nc(N)c2C)C(=O)N[C@H](C)[C@H](O)[C@H](C)C(=O)N[C@@H](C(=O)NCCc2nc(-c3nc(C(=O)NCCCCN=C(N)N)cs3)cs2)[C@@H](C)O)[C@H](O[C@@H]2O[C@H](CO)[C@H](O)[C@H](OC(N)=O)[C@@H]2O)[C@H](C)[C@@H]1C has a growth of 11.4%. For COc1cc2c(cc1-c1c(C)noc1C)ncc1nc(C3CCC(F)(F)CC3)n([C@H](C)COC(F)F)c12, the growth was 32%. O=C1c2c(O)cc(O)cc2-c2c(-c3ccc(O)cc3)oc3cc(O)cc1c23 showed a growth of 44.6%. CCN1CCN(c2nc(NCCNc3ccnc4cc(Cl)ccc34)c3ccccc3n2)CC1 showed a growth of 32.7%. For O=S(=O)(Nc1ccc(Br)c(Cl)c1)c1ccc(-c2cnc(C3CC3)o2)cc1, the growth was 40.8%. In the case of Cc1nn(-c2cc(=O)[nH]c3ccc(Cl)cc23)c(N)c1C#N, the growth is reported as 104%. Clc1ccc2c(NCCCCNc3nc(N4CCOCC4)nc4ccccc34)ccnc2c1 was tested, and the growth was 71.8%. For CCOc1nc(-c2ccccc2)cc2c(O)c(C(=O)N/N=C/c3ccc(O)cc3O)[nH]c(=O)c12, the growth was -12.1% (active). O=C(O)c1ccc(NC(=O)c2ccc(-c3cccc([N+](=O)[O-])c3)o2)cc1 was tested, and the growth was 98.6%. Cc1ccc(NS(=O)(=O)c2ccc(-c3cnc(C4CC4)o3)cc2)cc1C gave a growth of 29.6%. With O=c1ccccc(-c2ccc(-c3ccco3)cc2)c1O the growth was 60.1%. CC(C)CC1C(=O)N2CCC[C@H]2C2(O)O[C@](NC(=O)C3C=C4c5cccc6[nH]c(Br)c(c56)C[C@H]4N(C)C3)(C(C)C)C(=O)N12 (stereo partly drawn) gave a growth of 66.1%. Compound C=CC(=O)Nc1cccc(-c2nc(SC)nc(NCCN3CCOCC3)c2C#N)c1 has a growth of 76.1%. For O=S(=O)(Nc1ccc(NS(=O)(=O)c2ccccc2)c(Cl)c1)c1ccccc1, the growth was 95.3%. O=C(N=Nc1c(O)[nH]c2ccccc12)c1cc(-c2ccccc2)on1 was tested, and the growth was 96.2%. O=C1NC(=S)NC(=O)C1CC(=O)n1c(-c2ccccc2)nc2ccccc21 was tested, and the growth was 108%. Cn1c(O)c(N=NC(=O)c2cc(-c3ccccc3)on2)c2ccccc21 gave a growth of 105%. Work on CN1CCN(Cc2ccc(NC(=O)c3cncc(C#Cc4cncn5ccnc45)c3)cc2C(F)(F)F)CC1 yielded a growth of 38.8%.
